Experimental data: PubChem BioAssay (NCI)
Compounds without any hit were thinned out: in the full panel of roughly 83,000, 20% have a hit.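 Treatment: one concentration, 48 hours, 96-well format. Scoring: percent growth, with anything below 10 considered active.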 Unmarked numbers belong to inactive results. The source made the active and inactive calls.

The compounds below were run on NCI-H522 lung (assay: NCI-60 one-dose screen, 48 h (100 = growth as untreated, 0 = no growth, -100 = all killed)). Conditions: 10 µM unless noted.

SMILES | growth
O=C1Nc2cc(-c3cccc(O)c3)ccc2/C1=C/c1ccc[nH]1 | 3.76% (active)
COc1ccc(/C=C/c2nc(Nc3ccc(S(=O)(=O)NC(C)=O)cc3)c3ccccc3n2)cc1 | 76.3%
CCNC(=O)Oc1ccc(/C(=C(\C)c2ccccc2)c2ccc(OCCN3CCCCC3)cc2)cc1 | 93.4%

Each compound was assayed on A549/ATCC NSCLC in the same assay as above. Conditions: 10 µM unless noted.

SMILES | growth
Cc1nn(-c2ccccc2)c(Cl)c1/C=C/C(=O)c1ccc(F)cc1 | 83.8%
COc1cc2oc(-c3cccc(C(=O)Nc4ccc(Br)cc4)c3)cc(=O)c2c(OC)c1OC | 52.3%
CC1=C(C(=O)/C=C/c2c[nH]c3ccccc23)C(c2ccccc2)NC(=S)N1 (stereo unspecified) | 106%
CCCCCN1C=C/C(=C\C(=O)N(C)c2ccc(Oc3ccccc3)cc2)c2ccccc21 | 82.3%
Cn1cc(-c2nc(-c3c[nH]c4c(Cl)nccc34)cs2)c2cc(Br)ccc21 | 66.6%
COc1ccc(/C=C2\Oc3cc(OCCCN4CCCCC4)ccc3C2=O)cc1OC | 93.6%
Cc1cc2nc3c4cc(C=O)ccc4n(CCN(C)C)c3nc2cc1C | 6.3% (active)
S=c1cc(S)c2cc(Br)ccc2[nH]1 | 89.5%
O=C(/C(=C\c1ccc([N+](=O)[O-])cc1)S(=O)Cc1ccc(Cl)cc1)c1ccc(Cl)cc1 (stereo unspecified) | 93.8%
COc1cc(CC(=O)c2ccc(O)c(OC)c2)ccc1O | 79.5%
O=C(NCCc1ccccc1)Nc1ccc2cc3ccc(NC(=O)NCCc4ccccc4)cc3nc2c1 | 73.8%
C=C(C)[C@@H]1CC[C@]2(C(=O)N3CCN(C)CC3)CC[C@]3(C)[C@H](CC[C@@H]4[C@@]5(C)C/C(=C/c6cccnc6)C(=O)C(C)(C)[C@@H]5CC[C@]43C)[C@@H]12 | 49.4%
COc1cc2nc(-c3ccc(Cl)cc3)cc(OCCCN3CCC(O)CC3)c2cc1OC | 34.9%
O=S(=O)(NCCNc1nccc(-c2c(-c3cccc(O)c3)nc3occn23)n1)c1ccccc1 | 78.9%
NC(=NCCCOc1ccc(F)cc1)Nc1ccc(Cl)cc1 | 53%
C#Cc1cccc(NC(=O)c2cccc(NC(=O)CCl)c2)c1 | 1.7% [8.25 µM] (active)
CCN1Cc2nc3sc(C)c(C)c3c(=O)n2C=C1C | 86.8%
O=C1Nc2cc(-c3cccc([N+](=O)[O-])c3)ccc2/C1=C/c1ccc[nH]1 | 101%
C[C@H]1[C@H](C)CC[C@]2(C(=O)NCC#CCN3CCN(C)CC3)CC[C@]3(C)C(=CC[C@@H]4[C@@]5(C)Cc6c([nH]c7ccccc67)C(C)(C)[C@@H]5CC[C@]43C)[C@H]12 | 69.7%

SMILES | growth
COc1cc(/C=C/c2cc(O)c(C(C)=O)c(O)c2)cc2c1O[C@]1(C)CC[C@@H](O)C(C)(C)[C@H]1C2 | 81.4%
N#CC1=C(N)Oc2c(cnn2-c2ccc([N+](=O)[O-])cc2[N+](=O)[O-])C1c1ccccc1 (stereo unspecified) | 103%
COc1ccc(C(=O)c2cc(C)c(OC)c(C)c2)c(OC)c1N(C(=O)CCl)C(=O)CCl | 13.4%
CCC(=O)Oc1ccc(/C(=C(\C)c2ccccc2)c2ccc(OCCN3CCCCC3)cc2)cc1 | 71.1%
Cc1ccc(NC(=O)c2cc(-c3nc4ccccc4s3)c(=O)n(NS(=O)(=O)c3ccc(Cl)cc3)c2N)cc1 | 100%
O=C1Nc2ccc(F)cc2/C1=C\c1c(-c2ccccc2)nc2ccccn12 | 71.7%
O=C(NO)c1ccc(-n2nc(-c3ccccc3)c3ccccc32)cc1 | 41.7%
O=C1Nc2ccccc2/C1=C\c1c(-c2ccc(F)cc2)nc2ccccn12 | 89%
Oc1cccc(CCc2ccc(Oc3cc(CCc4cccc(O)c4)cc(O)c3O)cc2)c1 | 83%
CCCCCCCC(=O)OCC/C=C/C1OC1C1OC(=O)/C=C\C=C\C(=O)N(C(C)=O)C(=O)/C=C(/C)CCC2OC2C1OC(=O)NC(C)=O (stereo unspecified) | 95.1%
Cc1ccc(NS(=O)(=O)c2ccc(-c3cnc(C4CC4)o3)cc2)cc1C(F)(F)F | 55.2%
CNC(=O)c1cncc(Cn2nc(C)c(NC(=O)c3ccc(COc4ccc(C(F)(F)F)cc4C)cc3)c2C)c1 | 55%
Cc1cc(C)c(S(=O)(=O)Oc2ccccc2[N+](=O)[O-])c(C)c1 | 31.2%
C=C1C(=O)O[C@H]2[C@H]1CC/C(CNC(=O)C(C)c1ccc(CC(C)C)cc1)=C\CC[C@@]1(C)O[C@@H]21 (stereo partly specified) | 42.2%
NC(=S)N1N=C(c2ccccc2)CC1c1cn(-c2ccccc2)nc1-c1ccc(OCc2ccccc2)cc1 (stereo unspecified) | 91.7%
CN1CCN(C(=O)[C@]23CCC(C)(C)C[C@H]2C2=CC[C@@H]4[C@@]5(C)C/C(=C/c6cccnc6)C(=O)C(C)(C)[C@@H]5CC[C@@]4(C)[C@]2(C)CC3)CC1 | 47%
O=C1Nc2cc(-c3cccc(O)c3)ccc2/C1=C/c1ccc[nH]1 | 17.7%
COc1ccc(/C=C/c2nc(Nc3ccc(S(=O)(=O)NC(C)=O)cc3)c3ccccc3n2)cc1 | 42%
CCNC(=O)Oc1ccc(/C(=C(\C)c2ccccc2)c2ccc(OCCN3CCCCC3)cc2)cc1 | 56%
